Experimental data published in PubChem BioAssay (NCI).
Several values for one entry are separate records, joined by “and”; a condition that tells them apart may be missing. Identical values can stand only once. About 83,000 compounds went through this panel and 20% of them were active in at least one assay; those are over-represented in the sample as a whole.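 96-well plates, one dose, 48 hours. Percent growth reported; active if below 10.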 Values without a mark were called inactive. Activity calls are given as the source filed them.

The compounds below were run on MDA-MB-468 breast (assay: NCI-60 one-dose screen, 48 h (100 = growth as untreated, 0 = no growth, -100 = all killed)). Settings: 10 µM unless noted.

Compound | growth
CS(=O)(=O)c1ccc(Cl)c([N+](=O)[O-])c1 | 103%
CC1(C)N=C(N)N=C(N)N1c1cccc(OCCOc2cccc([N+](=O)[O-])c2)c1 | 25.1%
O=S(=O)(NCCNc1cc(-c2cn(-c3ccccc3)nc2-c2cccc(O)c2)ccn1)c1ccccc1 | 34.2%
O=C(Cc1ccc([N+](=O)[O-])cc1)Oc1ccccc1 | 113%
CCCn1c2cc(OCc3cn(-c4ccc(Cl)cc4)nn3)ccc2c2ccnc(C)c21 | 38.9%
O=S(=O)(Nc1ccc(Cl)c(Cl)c1)c1ccc(-c2cnc(C3CC3)o2)cc1 | 7.72% (active)
O=Cc1nc2ccccc2[nH]1 | 108%
COc1cc(NCCCCCNC(C)C)c2ncccc2c1 | 87.6% and 39.1%
COc1ccc(/C=N/Nc2nc(N/N=C/c3ccc(OC)cc3O)nc(N3CCOCC3)n2)c(O)c1 | 63.1%
CC(C)CCSc1nc(-c2ccc(F)cc2)c(C#N)c(N2CCCCC2)n1 | 104%
COC(=O)c1c2c(c(C)[n+]([O-])c1C)C(=O)C(NCCN1CCOCC1)=CC2=O | 28.8%
O=C(/C=C1\C=CN(CCCCF)c2ccccc21)n1ccc2ccccc21 | 91.2%
C=CCCCCCCCCC(=O)[O][Sn]([CH2]CCC)([CH2]CCC)[CH2]CCC | -85.6% (active)
O=[N+]([O-])c1ccc(C=C2C(Cl)=C(Cl)C(Cl)=C2Cl)cc1 | 48.3%
N/C(=N\O)c1ncc(-c2ccc(C(F)(F)F)cc2)c(NC2CCCCCC2)n1 | -20.4% [100 µM] (active)
O=S(=O)(O)c1ccc(N=NSc2ccc3ccccc3c2)cc1 | 108%
COc1cccc2c1O/C(=C\c1ccc([N+](=O)[O-])s1)C2=O | 14.5%
Oc1c(Br)cc(Br)c2ccc(Cn3cc(-c4ccccc4C(F)(F)F)nn3)nc12 | 72.4%
CCCCC(CC)OC(=O)C(Br)CC (stereo not given) | 106%
CCOC(=O)c1cc(C(=O)c2cc(OC)c(OC)c(OC)c2)n2ncc3ccccc3c12 | 66%

Compound | growth
COc1ccc(OC)c(-c2nc(SCC(=O)c3ccc(C#N)cc3)[nH]c(=O)c2C#N)c1 | 94.3%
C=CCOc1cccc(/C=C2\SC(=S)N(C3CC(=O)N(c4ccc(Br)cc4)C3=O)C2=O)c1 (stereo not given) | 111%
COc1ccc(Cl)cc1NC(=O)c1c(NC(=O)C(F)(F)C(F)(F)F)sc2c1CCCCC2 | -16.9% (active)
Nc1cc2c(cc1Cl)-c1ccc([N+](=O)[O-])cc1/C2=N\O | 77.7%
O=C(O)CCCl | 94.6%
O=NN(CCCl)C(=O)NCc1ccc(-c2ccc(CNC(=O)N(CCCl)N=O)cc2)cc1 | 101%
OC[C@H]1OC([S-])[C@H](O)[C@@H](O)[C@@H]1O.[Au+] (stereo not given in full) | 90.7%
Nc1nc(=O)n([C@H]2CC=C(CO)O2)cc1F | 106%
CC/C(=C(\c1ccc(Cl)cc1)c1ccc(OCCN2CCCCC2)cc1)c1ccc(O)cc1 | 22.4%
CC(=O)c1cc(Br)ccc1O | 103%
CCOC(=O)c1c(NC(=O)c2ccccc2)sc2c3c(ccc12)OCN(C)C3 | -73.7% (active)
COC(=O)c1nc(=S)[nH]c(C(=O)OC)c1C(=O)c1ccccn1 | 19.3%
C=CCc1cc(C)ccc1NC(C(=O)NCC(=O)OC)c1ccccc1 (stereo not given) | 111%
O=S(=O)(Nc1cc(Sc2cccc3cccnc23)c(O)c2ccccc12)c1ccc(F)cc1 | -46.6% (active)
CNC(=O)c1cccc(-c2ccc3c(N4CCOC[C@@H]4C)nc(N4CCOC[C@@H]4C)nc3n2)c1 | -30.7% (active) and -22.8% (active)
COc1ccc(-n2cc(-c3ccccc3)c3c(SCC(=O)N/N=C/c4ccc([N+](=O)[O-])cc4)ncnc32)cc1 | 98%
COc1ccc([C@@H]2[C@@H](O)C(=O)N2c2cc(OC)c(OC)c(OC)c2)cc1Cl | 22.8%
Clc1ccc2c(N/N=C/c3c[nH]c4ccccc34)ccnc2c1 | -75.9% (active)
O=C1/C(=C\c2cn(-c3ccccc3)nc2-c2ccc(-c3cccs3)cc2)CCc2ccccc21 | 36.1%
COc1ccc(-c2ccccc2)cc1-c1c(Nc2cc(Cl)cc(Cl)c2O)c(=O)c1=O | -3.49% (active)
